# Data from the supplement of paper PMC10127200.
# Counter-ions that a name gives are not always drawn.
# Test system: FB
# Test: Euclidean distance of Cell Painting phenotypic profile (signed KS, 77 features) to DMSO centroid (dimensionless distance); 5 or 10 uM (library dependent); higher = stronger phenotypic change vs DMSO (phenoactivity)
# Conditions: 48 h
# Outline: (§1)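 Phenoactivity is defined as the Euclidean distance from a compound profile to the median vehicle profile. Each profile comprised 77 Harmony features, scored as signed Kolmogorov-Smirnov statistics versus same-plate vehicle wells, then plate-position corrected, correlation-weighted and replicate-averaged at the top dose. Five cancer lines and one healthy fibroblast line were exposed to library compounds for 48 h at 10 or 5 uM (0.1% DMSO final).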
row,SMILES,Euclidean distance
1,CC(C)N(CCC(=O)c1ccc2ccccc2c1)Cc1ccccc1,1.33
2,O=C1CCCC(=O)C1C(=O)c1ccc(C(F)(F)F)cc1[N+](=O)[O-] [Nitisinone],1
3,CCOC(=O)C1=C(C)NC(C)=C(C(=O)OC)C1c1cccc([N+](=O)[O-])c1 (stereo not drawn) [Nitrendipine],1.33
4,C/C(=C\C(=O)OCCCCCCCCC(=O)O)C[C@@H]1OC[C@H](C[C@@H]2O[C@H]2[C@@H](C)[C@H](C)O)[C@@H](O)[C@H]1O [Mupirocin calcium],0.82
5,CN[C@@H](C)C(=O)N[C@H]1CN(C(=O)CC(C)C)CC[C@H]2CC[C@@H](C(=O)NC(c3ccccc3)c3ccccc3)N2C1=O,0.766
6,C[C@H]1COc2c(N3CCN(C)CC3)c(F)cc3c(=O)c(C(=O)O)cn1c23 [Levofloxacin hydrate],1.25
7,O=C(Nc1ccccc1)OCC(CN1CCCCC1)OC(=O)Nc1ccccc1 (stereo not drawn) [Diperodon HCl],1.59
8,CC(C)Oc1ccc2c(=O)c(-c3ccccc3)coc2c1 [Ipriflavone (Osteofix)],1.17
9,CC(=O)[C@H]1CC[C@H]2[C@@H]3CC=C4C[C@@H](O)CC[C@]4(C)[C@H]3CC[C@]12C [Pregnenolone],1.07
10,CC(C)CC(N)=O [Isovaleramide],0.571
11,CCCN1CCCC[C@H]1C(=O)Nc1c(C)cccc1C [Ropivacaine],1.93
12,Cc1cnc(-c2cc(N3CCN(C(=O)CCS(C)(=O)=O)CC3)ncc2Cl)c(C)c1,1.23
13,COc1ccccc1N1CCN(CCCNc2cc(=O)n(C)c(=O)n2C)CC1 [Urapidil HCl],0.778
14,OCCN1CCN(CCCN2c3ccccc3Sc3ccc(C(F)(F)F)cc32)CC1 [Fluphenazine dihydrochloride],2.76

# Test system: HEPG2
# Test: as above
# Conditions: 48 h
# Outline: as §1
row,SMILES,Euclidean distance
1,C/C=C(/C)C(=O)O[C@H]1[C@H](OC(C)=O)[C@@]2(CO)C(CC1(C)C)C1=CCC3[C@@]4(C)CCC(O[C@@H]5O[C@H](C(=O)O)[C@@H](O[C@@H]6O[C@H](CO)[C@@H](O)[C@H](O)[C@H]6O)[C@H](O)[C@H]5O[C@@H]5O[C@H](CO)[C@@H](O)[C@H](O)[C@H]5O)[C@](C)(CO)C4CC[C@@]3(C)[C@]1(C)C[C@H]2O.C/C=C(\C)C(=O)O[C@H]1[C@H](OC(C)=O)[C@@]2(CO)C(CC1(C)C)C1=CCC3[C@@]4(C)CCC(O[C@@H]5O[C@H](C(=O)O)[C@@H](O[C@@H]6O[C@H](CO)[C@@H](O)[C@H](O)[C@H]6O)[C@H](O)[C@H]5O[C@@H]5O[C@H](CO)[C@@H](O)[C@H](O)[C@H]5O)[C@](C)(CO)C4CC[C@@]3(C)[C@]1(C)C[C@H]2O (stereo partly drawn) [Escin],0.678
2,OC(CNCC(O)C1CCc2cc(F)ccc2O1)C1CCc2cc(F)ccc2O1 (stereo not drawn) [Nebivolol],2.26
3,COc1ccc(C[C@H](NC(=O)[C@H](C)NC(=O)CN2CCOCC2)C(=O)N[C@@H](Cc2ccccc2)C(=O)[C@@]2(C)CO2)cc1,5.18
4,CC(C)N(CCCNC(=O)Nc1ccc(C(C)(C)C)cc1)C[C@H]1O[C@@H](n2ccc3c(N)ncnc32)[C@H](O)[C@@H]1O,0.5
5,O=C(Nc1ncc(SCCN2CCCC2)s1)[C@]1(c2ccc(S(=O)(=O)C3CC3)cc2)C[C@H]1C1CCCCC1,3.45
6,CCOC(=O)CC(=O)N1CCSC1COc1ccccc1OC (stereo not drawn) [Moguisteine],1.08
7,COc1cc(N2CCC(N3CCN(C)CC3)CC2)ccc1Nc1ncc(Cl)c(Nc2ccccc2P(C)(C)=O)n1,1.51
8,CC(C)c1cc(C(C)C)c(CC(=O)NS(=O)(=O)Oc2c(C(C)C)cccc2C(C)C)c(C(C)C)c1 [Avasimibe],0.752
9,C#Cc1cccc(Nc2ncnc3cc(OCCOC)c(OCCO)cc23)c1,1.07
10,CC1(C)S[C@@H]2[C@H](NC(=O)C(c3ccccc3)S(=O)(=O)O)C(=O)N2[C@H]1C(=O)O (stereo partly drawn) [Sulbenicillin Sodium],0.601
11,COc1cc2/c(=N/c3ccc(Br)cc3F)nc[nH]c2cc1OCC1CCN(C)CC1 [Vandetanib (ZD6474)],1.7
12,Cc1ccc(NC(=O)c2cccc(C(C)(C)C#N)c2)cc1Nc1ccc2ncn(C)c(=O)c2c1,1.53
13,C[C@]12CC[C@@H]3c4ccc(O)cc4C[C@@H](CCCCCCCCC[S+]([O-])CCCC(F)(F)C(F)(F)F)[C@H]3[C@@H]1CC[C@@H]2O (stereo partly drawn) [Fulvestrant],0.76
14,CC[C@H](Nc1ncnc2[nH]cnc12)c1nc2cccc(F)c2c(=O)n1-c1ccccc1 [CAL-101 (Idelalisib. GS-1101)],0.747
